Experimental findings from PubChem BioAssay (EPA / NIEHS) are described below.

A short description of experiment [1]: Tanguay_ZF_120hpf_MORT_legacy: (Legacy) Oregon State University Tanguay Lab 120 Hour Post-fertilization zebrafish Assay for Mortality (AID 2283633).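 For AC50: fitted as increase in binary mortality versus DMSO negative control.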 An outline of the steps: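 Dechorionated Tropical 5D wild-type zebrafish embryos, one per well from 6 hpf, static exposure in 0.64% DMSO at 28C until 120 hpf. Mortality scored as binary by brightfield microscopy at 24 and 120 hpf.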

The nature of experiment [2]: Tanguay_ZF_120hpf_YSE_legacy: (Legacy) Oregon State University Tanguay Lab 120 Hour Post-fertilization zebrafish Assay for Yolk Sac Edema (AID 2283634).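 For AC50: actives raise the incidence of yolk sac edema above the DMSO baseline.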 An outline of the steps: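 Dechorionated Tropical 5D wild-type zebrafish embryos were exposed statically, one per well, from 6 to 120 hpf at 28C in 0.64% DMSO. Yolk sac edema was scored present/absent by brightfield at 120 hpf, and dead embryos were excluded.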

Experiment [3] is described as follows: Tanguay_ZF_120hpf_AXIS_legacy: (Legacy) Oregon State University Tanguay Lab 120 Hour Post-fertilization zebrafish Assay for Body Axis Malformation (AID 2283635). In short, it runs like this:
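Dechorionated wild-type Tropical 5D zebrafish embryos, one per well, statically exposed from 6 hpf to 120 hpf at 28C in 0.64% DMSO final. Body axis malformation scored present/absent by brightfield microscopy at 120 hpf; dead embryos excluded.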

The nature of experiment [4]: Tanguay_ZF_120hpf_EYE_legacy: (Legacy) Oregon State University Tanguay Lab 120 Hour Post-fertilization zebrafish Assay for Eye Malformation (AID 2283636).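 Note: binary presence or absence of eye malformation scored by brightfield in 120 hpf larvae.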 In short, it runs like this: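 Binary brightfield scoring of eye defects at 120 hpf after static exposure from 6 hpf of single pronase-dechorionated wild-type embryos (28C, 0.64% DMSO). Non-mortality endpoints omitted where embryos died; fit vs DMSO.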

Experiment [5] can be described thus: Tanguay_ZF_120hpf_SNOU_legacy: (Legacy) Oregon State University Tanguay Lab 120 Hour Post-fertilization zebrafish Assay for Snout Malformation (AID 2283637). An outline of the steps: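 Binary snout-malformation call at 120 hpf in wild-type 5D embryos, chorion removed by pronase, under static exposure from 6 hpf at 28C (0.64% DMSO). Embryos dying by 24 or 120 hpf excluded.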

A short description of experiment [6]: Tanguay_ZF_120hpf_JAW_legacy: (Legacy) Oregon State University Tanguay Lab 120 Hour Post-fertilization zebrafish Assay for Jaw Malformation (AID 2283638). An outline of the steps: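 Dechorionated Tropical 5D wild-type zebrafish embryos, one per well, exposed statically from 6 hpf to 120 hpf at 28C in 0.64% DMSO. Jaw malformation was scored by brightfield microscopy as present or absent. It was not scored in dead embryos.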

A short description of experiment [7]: Tanguay_ZF_120hpf_PE_legacy: (Legacy) Oregon State University Tanguay Lab 120 Hour Post-fertilization zebrafish Assay for Pericardial Edema (AID 2283640).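 For AC50: potency for increased incidence of pericardial edema versus DMSO baseline.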 An outline of the steps:
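Tropical 5D wild-type zebrafish embryos were statically exposed until 120 hpf at 28C, with 0.64% DMSO final. Pericardial edema was scored by brightfield as present or absent; endpoints were not scored in dead embryos.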

The nature of experiment [8]: Tanguay_ZF_120hpf_BRAI_legacy: (Legacy) Oregon State University Tanguay Lab 120 Hour Post-fertilization zebrafish Assay for Brain Malformation (AID 2283641). An outline of the steps: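 Tropical 5D wild-type zebrafish embryos exposed statically until 120 hpf at 28C, 0.64% DMSO final, sealed and dark. Brain malformation scored present/absent by brightfield at 120 hpf; dead embryos excluded. Trimethyltin chloride 5uM positive control.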

Experiment [9] is described as follows: Tanguay_ZF_120hpf_SOMI_legacy: (Legacy) Oregon State University Tanguay Lab 120 Hour Post-fertilization zebrafish Assay for Somite Malformation (AID 2283647). In short, it runs like this: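 Dechorionated Tropical 5D wild-type zebrafish embryos, one per well from 6 hpf, statically exposed at 28C to 120 hpf in 0.64% DMSO; somite malformation scored present/absent by brightfield; trimethyltin 5 uM positive control; dead embryos not scored.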

The nature of experiment [10]: Tanguay_ZF_120hpf_PFIN_legacy: (Legacy) Oregon State University Tanguay Lab 120 Hour Post-fertilization zebrafish Assay for Pectoral Fin Malformation (AID 2283648).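 Note: each larva judged yes or no for fin defect by brightfield with dead larvae skipped.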 An outline of the steps: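 Pectoral fin malformation was recorded as a binary endpoint at 120 hpf in wild-type Tropical 5D larvae, which had been dechorionated and exposed statically from 6 hpf at 28C in 0.64% DMSO. Dead embryos were excluded.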

A short description of experiment [11]: Tanguay_ZF_120hpf_CFIN_legacy: (Legacy) Oregon State University Tanguay Lab 120 Hour Post-fertilization zebrafish Assay for Caudal Fin Malformation (AID 2283649). In short, it runs like this:
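Dechorionated Tropical 5D wild-type embryos, one per well from 6 hpf, static exposure to 120 hpf at 28C in 0.64% DMSO. Caudal fin malformation scored by brightfield as present/absent; not scored in dead embryos.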

Experiment [12] can be described thus: Tanguay_ZF_120hpf_PIG_legacy: (Legacy) Oregon State University Tanguay Lab 120 Hour Post-fertilization zebrafish Assay for Pigmentation Malformation (AID 2283650). In short, it runs like this: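 Pigment malformation recorded as a binary call at 120 hpf in zebrafish (Tropical 5D) exposed singly from 6 hpf after pronase dechorionation. Static, sealed, 28C exposure, 0.64% DMSO; mortality excludes scoring; positive-direction fit against DMSO.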

Experiment [13] in a line: Tanguay_ZF_120hpf_CIRC_legacy: (Legacy) Oregon State University Tanguay Lab 120 Hour Post-fertilization zebrafish Assay for Circulatory Malformation (AID 2283651). In short, it runs like this: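 Binary circulatory malformation call at 120 hpf by brightfield imaging of zebrafish larvae; chorion removed at 4 hpf, static exposure from 6 hpf in sealed dark plates at 28C, final DMSO 0.64%; non-mortality endpoints skipped if embryo died.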

The nature of experiment [14]: Tanguay_ZF_120hpf_SWIM_legacy: (Legacy) Oregon State University Tanguay Lab 120 Hour Post-fertilization zebrafish Assay for Swim Bladder Malformation (AID 2283654).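 Note: swim bladder malformation in each larva scored yes or no under brightfield.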 In short, it runs like this: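 Scoring is binary for swim bladder defects at 120 hpf, by brightfield inspection of zebrafish larvae. Embryos were exposed singly from 6 hpf after pronase dechorionation, at 28C with 0.64% DMSO; mortality excluded scoring.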

Experiment [15] can be described thus: Tanguay_ZF_120hpf_TRUN_legacy: (Legacy) Oregon State University Tanguay Lab 120 Hour Post-fertilization zebrafish Assay for Truncated Body (AID 2283655). In short, it runs like this: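 Dechorionated Tropical 5D wild-type embryos placed singly from 6 hpf and statically exposed to 120 hpf at 28C, final DMSO 0.64%. Truncated body scored as present/absent by brightfield; not scored in dead embryos.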

Experiment [16] can be described thus: Tanguay_ZF_120hpf_NC_legacy: (Legacy) Oregon State University Tanguay Lab 120 Hour Post-fertilization zebrafish Assay for Notochord and Tail Malformation (AID 2283656). An outline of the steps:
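Binary scoring of notochord distortion by brightfield microscopy; embryos dying were not scored. Wild-type Tropical 5D embryos, chorion removed, exposed singly and statically from 6 to 120 hpf, 28C, sealed, 0.64% DMSO.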

Read-out in experiment [17]: solute carrier (SLC22A6), SLC22A6 (gene 9356)
In words: LTEA_HepaRG_SLC22A6: Life Technologies and Expression Analysis (LTEA) Assay for solute carrier (SLC22A6) using HepaRG (AID 2283653; active = hit-call score of the fitted dose curve at least 0.9, where 1 is the maximum; inactive = score below 0.9). To be noted: mRNA level, 48 h; actives raise or lower the signal. In short, it runs like this: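 Differentiated HepaRG cells exposed 48 h in serum-free induction medium to 8 half-log concentrations, top 100 uM, in 0.5% DMSO; SLC22A6 mRNA by Fluidigm qRT-PCR normalized to ACTB, GAPDH, POLR2A, fitted bidirectionally versus DMSO.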

Read-out in experiment [18]: solute carrier (SLC10A1), SLC10A1 (gene 6554)
As to the kind of experiment: LTEA_HepaRG_SLC10A1: Life Technologies and Expression Analysis (LTEA) Assay for solute carrier (SLC10A1) using HepaRG (AID 2283657; active = hit-call score of the fitted dose curve at least 0.9, where 1 is the maximum; inactive = score below 0.9). The settings on record: mRNA level, 48 h; actives raise or lower the signal. An outline of the steps:
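SLC10A1 transcript measured by TaqMan qRT-PCR, housekeeping-normalised, after 48 h chemical treatment of human HepaRG cells. Eight concentrations (half-log, max 100 uM, 0.5% DMSO vehicle) in duplicate; fitted bidirectionally against DMSO baseline.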

“And” between values parts separate entries of the source, which are not always exact repeats. Identical values can stand only once. Inconclusive results are not listed. The source holds several records for some structures; these can differ, active in one and inactive in another. The source made the active and inactive calls. Rule for the calls, unless noted: active = hit-call score of the fitted dose curve at least 0.9, where 1 is the maximum; inconclusive = response in the unintended direction; inactive = score below 0.9.

Consider `O=C(O)COc1nc(Cl)c(Cl)cc1Cl`, for which the compound was called inactive in experiment [1], in [2], in experiment [3], in experiment [4], in experiment [5] and in experiment [6]. Also, the outcome in [7], in experiment [8], in experiment [9], in experiment [10], in [11] and in experiment [12] was inactive. Further, the outcome in experiment [13], in experiment [14] and in [15] was inactive.

As to `CN(C)C(=S)SSC(=S)N(C)C`, the result in [1], in [2], in experiment [3], in experiment [4], in [5] and in experiment [6] was inactive. Besides, the result in experiment [7], in [8], in experiment [9], in experiment [10], in experiment [11] and in experiment [12] was inactive. In addition, the outcome in experiment [13], in experiment [15] and in experiment [16] was inactive.

Consider `CCCCOC(=O)c1ccccc1C(=O)OCCCC`, for which the result in experiment [1], in experiment [2], in experiment [3], in experiment [4], in experiment [5] and in [6] was inactive. Also, the call in experiment [7], in experiment [8], in [9], in experiment [10], in experiment [11] and in experiment [12] was inactive. The call in [13], in experiment [14], in experiment [15] and in experiment [16] was inactive.

As to `COC(=O)C(C)Oc1ccc(Oc2ccc(Cl)cc2Cl)cc1` (centres undefined), the outcome in [1], in experiment [2], in [3], in experiment [4], in experiment [5] and in [6] was inactive. The outcome in experiment [7], in [8], in [9], in experiment [10], in experiment [11] and in experiment [12] was inactive. For the same compound, the call in experiment [13], in experiment [14], in [15] and in experiment [16] was inactive.

As a reminder, the AC50 is the midpoint of the concentration-response curve, whichever way the signal moves. Regarding `Cc1ccc(-c2c(Cl)nc(C#N)n2S(=O)(=O)N(C)C)cc1`, in experiment [1], the half-maximal activity concentration (AC50) was 1.55 µM (active). For the same compound, the call in experiment [2], in [3], in experiment [4], in [5], in experiment [6] and in [7] was inactive. For the same compound, the compound was called inactive in experiment [8], in experiment [9], in [10], in experiment [11], in experiment [12] and in experiment [13]. Further, the compound was classed as inactive in [14], in [15] and in experiment [16].

Regarding `CO/C=C(/C(=O)OC)c1ccccc1Oc1cc(Oc2ccccc2C#N)ncn1`, the AC50 was 7.48 µM (active) and 1.44 µM (active) in experiment [1]; 5.69 µM (active) in experiment [2]; 5.47 µM (active) in experiment [7]; 78.6 µM (active) in experiment [18]. Also, the call in [1], in [2], in experiment [3], in [4], in [5] and in [6] was inactive. Besides, the outcome in experiment [7], in experiment [8], in experiment [9], in experiment [10], in experiment [11] and in [12] was inactive. Also, the compound was classed as inactive in [13], in experiment [17], in experiment [14], in experiment [15] and in [16].
